# ROC1-CUL1 inh: inhibitors of human ROC1-CUL1 ubiquitin ligase activity. actives 0.6% (n = 140,000). P62877+Q13616. inhibition, % at 10 µM. AID 1347404. in vitro K48 di-Ub FRET, acceptor:donor ratio, 45 min; in the data active = inhibition above about 25%
# Active calls of the source: *. Only a selection was taken, and hits are over-represented in it overall.
SMILES,ROC1-CUL1 inh
CCOc1ccc(NS(=O)(=O)c2ccc(Br)s2)cc1,1.0
COc1cc(/C=C2/C(=O)NN(c3ccc(F)cc3)C2=O)cc(Cl)c1O,-3.1
O=C1NN(c2ccccc2)C(=O)/C1=C/c1ccccc1,4.8
O=C(c1ccc(F)cc1)c1cc2c3c(cc(C(=O)c4ccc(F)cc4)cc3c1)CC2,6.3
CCn1c(COc2ccc(OC)cc2)nnc1SCC(=O)Nc1cccc(C)c1C,-6.1
CC1=NN(c2ccc(Cl)c(C(=O)O)c2)C(=O)/C1=C\c1cnn(-c2ccc(C)c(C)c2)c1,99.5*
Cc1nn(S(=O)(=O)c2ccc(Cl)cc2)c(C)c1C,6.7
Cc1ccc(N2NC(=O)/C(=C\c3ccc(N(C)C)c(Br)c3)C2=O)cc1Cl,2.0
O=C(O)C#CC12CC3CC(CC(C3)C1)C2,-0.1
O=C1N=C(Cc2ccc(-c3ccc(Cl)c(Cl)c3)o2)C(=O)N1Cc1ccccc1,-7.7
O=C(COc1ccc(F)cc1)N1CCN(c2ccccc2)CC1,-2.8
CN1C2CCC1/C(=C/c1cccn1C)C(=O)/C2=C\c1cccn1C,25.4*
COc1cc(C(c2c(C)[nH]n(-c3ccccc3)c2=O)c2c(C)[nH]n(-c3ccccc3)c2=O)ccc1C,-17.4
CCCCc1cc(=O)[nH]c(-c2cccc(CN3CCC(N(C)C)CC3)c2)n1,2.0
COc1ccc(NC(=O)C2CCC(N3C(=O)C4C5CCC(C5)C4C3=O)CC2)cc1 (stereo unspecified),6.0
O=C1C2=C/C(=C\N3CCCCC3)C(=O)N2c2ccccc21,74.9*
C=CCN1C(=O)/C(=C/c2cc(Br)cc(OC)c2OC)C(=O)NC1=S,-0.6
COc1cc(/C=C2/C(=O)N(c3ccc(S(=O)(=O)O)cc3)N=C2C)ccc1OC(=O)c1cccs1,55.9*
Cn1cc(I)c(C(=O)n2cc(Br)cn2)n1,-3.6
COc1ccc(CNC(=O)CN(c2ccc(OC)c(Cl)c2)S(C)(=O)=O)cc1,12.2
CCOc1cc(/C=C2\SC(=O)N(c3ccc(Cl)cc3)C2=O)cc(Cl)c1O,8.1
O=C(O)c1ccc(Cl)c(-c2ccc(/C=N/Nc3ccccc3)o2)c1,1.9
Cc1ccc(-c2cnc(C3CC(=O)N(CC(C)C)C3)[nH]2)c(C)c1 (stereo unspecified),15.4
COc1cc(-c2nc(C=C3C(C)=Nc4ccccc43)c(O)o2)cc(OC)c1OC,-11.9
O=C1NC(=Nc2ccccc2Cl)S/C1=C\c1ccc(-c2ccc(Cl)cc2)o1,-8.4
SMILES,ROC1-CUL1 inh
CCOC(=O)C1=C(C)N=c2s/c(=C\c3ccc(O)cc3)c(=O)n2C1c1ccc(F)cc1 (stereo unspecified),6.6
COC(=O)c1ccccc1NC(=O)COc1ccc(C2CCCCC2)cc1,-4.1
CN=C1S/C(=C\c2cccn2-c2ccc(Cl)cc2)C(=O)N1C,9.0
CCOc1cc(C(c2c(C)[nH][nH]c2=O)c2c(C)[nH][nH]c2=O)cc(I)c1O,-2.0
CS(=O)(=O)c1ccc([N+](=O)[O-])cn1,63.0*
CC(c1ccc2c(c1)OCCO2)N(C)C(=O)Cn1nnnc1CN1CCOCC1 (stereo unspecified),7.1
CCOC(=O)c1sc(NC(=O)COc2ccc(C(C)(C)C)cc2)c(C(=O)OCC)c1C,2.8
CC(c1ccccc1)N1C(=O)c2ccc(C(=O)Nc3ccc(Br)cc3C(=O)O)cc2C1=O (stereo unspecified),39.4*
O=c1[nH]cccc1I,65.9*
CCCc1cc(CN(C)C(=O)CC2(c3ccccc3C)CC(=O)N(Cc3ccncc3)C2=O)[nH]n1 (stereo unspecified),10.2
COc1cccc(C(=O)N2CCOc3c(cc(-c4ccccc4C)cc3OC3CCOC3)C2)c1 (stereo unspecified),0.3
COc1ccc(Cl)cc1NC(=O)c1c(NCc2ccc(C)o2)sc2c1CCC(C)C2 (stereo unspecified),-2.5
CCOC(=O)c1cc(C)n(-c2ccc(O)cc2)c1C,-8.9
Cn1c2cccc3cccc(c32)[n+]2nc3c(cc12)c1cccc2cccc3c21,95.3*
O=C(NNC(=O)c1cc2cc(Br)ccc2oc1=O)c1ccc(O)cc1O,43.9*
CCOC(=O)NC(=O)c1cc2cc(Br)ccc2oc1=O,-0.4
COc1ccc(C(=O)c2coc3c2cc(O)c2ccccc23)cc1,12.5
O=C(CSc1nc2ccccc2nc1SCC(=O)c1ccccc1)c1ccccc1,-3.8
O=C(NNc1ccc(Cl)nn1)c1ccccc1,5.5
O=C(O)c1cccc(N2C(=O)/C(=C/c3ccc4c(c3)OCO4)SC2=S)c1,-1.6
COc1cc(-c2ccc(/C=C3\C(=O)NN(c4ccccc4)C3=O)o2)c(OC)cc1Cl,-1.8
COc1cccc(N2C(=O)/C(=C/c3ccc(C(=O)O)cc3)SC2=S)c1,2.7
O=C1c2ccccc2-c2nc3nsnc3nc21,86.9*
COc1cc(/C=C2/C(=O)NN(c3ccccc3)C2=O)cc(Br)c1OC(C)=O,-0.7
Cc1c(CC(=O)NCc2ccon2)c2c(n1CCc1ccccc1)CCCC2=O,28.9*
SMILES,ROC1-CUL1 inh
CC(C)(CC(=O)Nc1scc(-c2cccs2)c1C(=O)O)CC(=O)Nc1scc(-c2cccs2)c1C(=O)O,-2.9
O=S(Cc1ccccc1F)c1nc(Cl)ns1 (stereo unspecified),0.7
Cc1ccc(C(C)NC(=O)Nc2nnc(-c3ccco3)s2)cn1 (stereo unspecified),3.5
CCOC(=O)C1=C(c2ccccc2)N=c2s/c(=C/c3ccccc3O)c(=O)n2C1c1cccc(OC)c1 (stereo unspecified),0.9
O=C1CC(C(=O)Nc2ccc(F)cc2)N=C(N2CCN(c3ccccc3)CC2)N1 (stereo unspecified),-0.8
Cc1ccc(COc2ccccc2/C=C2\C(=O)NN(c3ccccc3)C2=O)cc1,13.8
Fc1ccccc1C1Nc2ccc3ccccc3c2C2C=CCC21 (stereo unspecified),-7.2
CCC(CC)C(=O)Nc1ncc2c(n1)CC(C)(C)CC2=O,6.7
C=CCNC(=O)c1ccc(OC)c(C)c1,4.3
CC(C)(C)NC(=O)CCSc1ccc(Cl)cc1,-2.5
CN1CCN(c2ncccc2CNC(=O)c2ccc(Cl)s2)CC1,7.3
S=C1NCN(CCc2ccccc2)CN1c1cccc(Cl)c1,-3.2
COc1cc(/C=C2\C(=O)NN(c3ccccc3)C2=O)cc(Cl)c1OCc1ccccc1C,18.9
N=c1c2sc3nc(-c4cccs4)cc(C(F)(F)F)c3c2ncn1N,38.7*
O=C(Cc1c(Cl)cccc1Cl)N1CCN(c2ncccn2)CC1,-6.6
CCOC(=O)COc1cc(Br)c(/C=C2/SC(=O)N(CC)C2=O)cc1OC,-6.5
O=C(NCc1cccnc1N1CCc2ccccc2C1)c1cscn1,-6.4
Cc1ccc(-c2nc3c(c(SCC(=O)Nc4cccc(C(=O)O)c4)n2)Cc2cccc(C)c2O3)cc1,31.5*
Cn1nc(C(=O)N2CCN(c3ccc(Cl)cc3)CC2)c2c1-c1ccccc1SC2,0.9
COc1cc(/C=C2\C(=O)NN(c3ccccc3)C2=O)cc(Cl)c1OCCCOc1ccc(C)cc1,92.1*
Cc1ccc2ccccc2c1NC(=O)CSc1ncnc2sc(C)c(C)c12,6.2
CCOC(=O)N1CCc2[nH]c3ccccc3c2C1,-3.0
Cc1ccc(/C=C\c2ccc3ccccc3c2)cc1,-5.9
Cc1ccc(N=Cc2cc3c(cc2O)OC(=N)C(C#N)C3c2cccc(F)c2)c(C)c1 (stereo unspecified),2.8
O=C(O)c1ccc(N2C(=O)/C(=C/c3ccc4c(c3)OCO4)SC2=S)cc1,26.1*

# Screening data deposited in PubChem by Pan Lab, Icahn School of Medicine at Mount Sinai.
